Assay results: PubChem BioAssay AID651791 (National Center for Advancing Translational Sciences (NCATS), 2012)
Results filed as inconclusive are left out. Active and inactive are the calls of the source. Calls come from the whole dose curve; as a rule, active = well fitted inhibition curve with a large enough effect; inconclusive = small, poorly fitted or top-dose-only effect; inactive = no such curve, though single readings can be large or run the other way.

Test: InCell qHTS Assay for Inhibitors of the mTORC1 Signaling Pathway in MEF (Tsc2-/-, p53-/-) Cells: Hit Validation;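 note: phospho-S6 Ser235/236 signal normalized to propidium iodide cell count per well; nearly all actives have a fitted effect of over 75% in size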
Conditions: phospho-rpS6 immunofluorescence, 24 h; activity change, negative = inhibition: at 38.3 µM (top of the series)
Potency is the fitted concentration of half-maximal effect.

Activity change, negative = inhibition, -25.4%:
Cc1ccc2sc(N(CCCN(C)C)C(=O)c3ccco3)nc2c1C

Activity change, negative = inhibition, -19.5%:
Cc1cc(C)cc(NC(=O)c2cnn(-c3ccc(C)c(C)c3)c2C2CCNCC2)c1

Activity change, negative = inhibition, -100%:
CCOC(=O)c1c(C)n(-c2ccccc2)c2ccc(OC(=O)c3ccccc3)cc12, CCOc1cc(-c2nnc(SCC(=O)NCc3ccccc3)nc2-c2ccc(OC)c(OCC)c2)ccc1OC, COc1ccc(CCN2C(=O)c3[nH]nc(-c4ccccc4O)c3C2c2ccc(OC)c(OC)c2)cc1 (configuration not stated), COc1ccc(S(=O)(=O)NCCc2csc3nc(-c4ccc(Cl)cc4)nn23)cc1C, CCCC1=Nc2cc(C(=O)NCc3ccccc3)ccc2Sc2ccccc21, CCc1ccc(-c2nc(CSCC(=O)NCc3ccc(C)cc3)c(C)o2)cc1, Cc1ccc(-c2cc(C(=O)N3CCN(c4ccccc4)CC3)c3ccccc3n2)cc1C, CCc1cnc2c(c1SCC(=O)NCc1ccc(F)cc1)c(=O)n(C)c(=O)n2C, COc1ccc(Nc2nc(N)c3cc(OC)c(OC)cc3n2)cc1, Cc1cccc(Oc2coc3cc(OCC(=O)NC4CCCCC4)ccc3c2=O)c1, CCOc1ccc(Nc2nc(-c3cccc(Cl)c3)c3c(n2)-c2ccccc2OC3)cc1, CCc1nn(CC(=O)NCc2ccccc2)c(=O)c2cccn12, COc1ccc(N2CCN(C(=O)C3CCCN(S(=O)(=O)c4ccc5c(c4)CCCN5C(C)=O)C3)CC2)cc1 (configuration not stated), COc1cc(C(=O)N(CCCN(C)C)c2nc3c(OC)cccc3s2)cc(OC)c1OC, CCOc1ccc(C(=O)NCCc2sc(-c3ccc(C)cc3)nc2C)cc1, O=C(NCCc1ccc(Cl)cc1)C(=O)NCC(c1cccs1)S(=O)(=O)c1cccs1 (configuration not stated), CC(C)(C)c1ccc(C2NC(=O)c3n[nH]c(-c4cccs4)c32)cc1 (configuration not stated), Cc1ccc(NC(=O)COc2ccc(-c3nn(C)c(=O)c4ccccc34)cc2)c(C)c1, Cc1cccc(Nc2nnc(-c3ccc(C)c(S(=O)(=O)N4CCN(C)CC4)c3)c3ccccc23)c1, CCN1CCC(N(Cc2ccc(F)cc2)C(=O)Nc2ccc(C)c(F)c2)CC1, CC1CCCN(CCCNC(=O)c2ccc3c(c2)N(Cc2ccc(Cl)cc2)C(=O)c2ccccc2S3(=O)=O)C1 (configuration not stated), Cc1ccc(NC(=O)CCS(=O)(=O)c2ccc3nc(C)sc3c2)cc1, Cc1ccc(S(=O)(=O)c2nc(-c3ccco3)oc2SC(C)c2ccccc2)cc1 (configuration not stated)

Activity change, negative = inhibition, -28.4%:
Cc1ccccc1S(=O)Cc1ccc(C(=O)N2CCN(c3cccc(C)c3C)CC2)o1 (configuration not stated)

Activity change, negative = inhibition, -16%:
Cc1cc(Cl)ccc1NC(=O)CN1C(=O)C(=O)c2ccccc21

Activity change, negative = inhibition, 1.72%:
COc1ccccc1-c1cc(C(=O)Nc2cc(OC)c(OC)c(OC)c2)no1

Activity change, negative = inhibition, -17.1%:
Cc1cccc(C2C=C(c3ccc(C)c(C)c3)Nc3nnnn32)c1 (configuration not stated)

Activity change, negative = inhibition, -9.58%:
CC(C)Oc1cccc(C2CC(=O)Nc3cc4c(cc32)OCO4)c1 (configuration not stated)

Activity change, negative = inhibition, -21.2%:
COc1ccc(NC(=O)Cn2c(=O)n(-c3ccccc3)c(=O)c3ccc(C(=O)NCc4ccc5c(c4)OCO5)cc32)cc1

Activity change, negative = inhibition, -8.71%:
COc1ccc(Cl)cc1S(=O)(=O)NCc1ccc2c(c1)CCN2C(=O)c1cccc(C)c1

Activity change, negative = inhibition, -22.5%:
O=C(NC1CCCCC1)/C(=C/c1ccc(Cl)cc1)NC(=O)c1ccccc1

Potency, active:
C=CCc1c(C)nc2nc(SCC(=O)Nc3ccc(C)c(C)c3)nn2c1C 9.27 µM, CCNC(=O)c1c(NC(=O)c2nc(S(=O)(=O)CC)ncc2Cl)sc2c1CCCC2 2.07 µM, CCS(=O)(=O)c1ncc(Cl)c(C(=O)Nc2ccc(S(=O)(=O)N(C)c3ccccc3)cc2)n1 1.85 µM, CCCCS(=O)(=O)c1oc(-c2ccc(F)cc2)nc1S(=O)(=O)c1ccc(C)cc1 5.85 µM
